Data published in PubChem BioAssay (Tox21).
Inconclusive results are not listed. The source made the active and inactive calls. Unless noted, calls follow the shape of the dose curve; as a rule, active = well fitted curve in the direction sought with a large enough effect in the repeat runs; inconclusive = weak or mixed curves; inactive = no such curve, though single readings can be large; an effect the other way counts as inactive or inconclusive.

Assays:
[1] = qHTS assay to identify small molecule agonists of the vitamin D receptor (VDR) signaling pathway - cell viability counter screen (AID 743224); also: series mostly up to about 63 µM; % is scaled to controls: 0 for no effect and ±100 for the full control effect; nearly all actives have a fitted effect of over 50% in size
Summary of the method: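 Cytotoxicity counter screen: VDR-bla cells, 16 h compound exposure at 37C, 5% CO2; CellTiter-Glo luminescence, 30 min RT, same wells as bla read.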

[2] = qHTS assay to identify small molecule antagonists of the vitamin D receptor (VDR) signaling pathway - cell viability counter screen (AID 743225); also: % is scaled to controls: 0 for no effect and ±100 for the full control effect; nearly all actives have a fitted effect of over 50% in size
Summary of the method: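 Cytotoxicity toward the VDR-bla HEK 293T line was scored by ATP-based CellTiter-Glo luminescence, read in the wells already used for the beta-lactamase readout after 16 h compound treatment under 3 nM 1-alpha,25-dihydroxyvitamin D3 stimulation.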

[3] = qHTS assay to identify small molecule agonists of the NFkB signaling pathway (AID 1159509; active = well fitted curve in the direction sought with a large enough effect in the signal ratio in the repeat runs, not every such curve was filed as active; the % refers to the signal ratio; also: series mostly up to about 61 µM; % is scaled to controls: 0 for no effect and ±100 for the full control effect)
Summary of the method: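 Pathway activation was measured in ME-180 cells stably expressing beta-lactamase under NF-kB response element control. Substrate cleavage was read as the 460/530 nm emission shift after 5 hr compound incubation.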

[4] = qHTS assay to identify small molecule agonists of the endoplasmic reticulum stress response signaling pathway (AID 1159516; active = well fitted activation curve with a large enough effect in the signal ratio in the repeat runs, not every such curve was filed as active; the % refers to the signal ratio; also: % is scaled to controls: 0 for no effect and ±100 for the full control effect)
Summary of the method: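 HeLa ESRE-bla reporter line; cpd 5 h, 37 C/5% CO2; LiveBLAzer B/G FRET substrate 2 h RT; ex 405, em 460/530 nm.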

[5] = qHTS assay to identify small molecule agonists of the endoplasmic reticulum stress response signaling pathway - cell viability counter screen (AID 1159517; calls by dose curve;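 also: HeLa cells carrying an ER stress response element beta-lactamase reporter; series mostly up to about 61 µM; % is scaled to controls: 0 for no effect and ±100 for the full control effect; nearly all actives have a fitted effect of over 50% in size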)
Summary of the method: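 In parallel with the ESRE reporter read, cytotoxicity was scored by CellTiter-Glo luminescence (30 min, room temperature) on HeLa ESRE-bla cells dosed for 5 hr.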

[6] = qHTS assay to identify small molecule antagonists of the retinoid-related orphan receptor gamma (ROR-gamma) signaling pathway - cell viability counter screen (AID 1159520); also: % is scaled to controls: 0 for no effect and ±100 for the full control effect; nearly all actives have a fitted effect of over 50% in size
Summary of the method: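 Tet-on ROR gamma CHO cells were given compounds for 2 hr, then doxycycline hyclate at 1 uM final, and incubated 16 hr at 37 C. Viability was measured as ATP content by CellTiter-Glo luminescence.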

[7] = target: Nuclear receptor ROR-gamma (Homo sapiens) (UniProt P51449); assay: qHTS assay to identify small molecule antagonists of the retinoid-related orphan receptor gamma (ROR-gamma) signaling pathway (AID 1159521)
Summary of the method: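 Readout: ONE-Glo luciferase luminescence, 30 min at room temperature. System: Tet-on RORγ CHO, RORE-LUC. Sequence: compound 2 h, doxycycline 1 uM final, 16 h at 37 C.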

[8] = qHTS assay to identify small molecule agonists of the AP-1 signaling pathway (AID 1159526; calls by dose curve; also: % is scaled to controls: 0 for no effect and ±100 for the full control effect)
[9] = qHTS assay to identify small molecule agonists of the NFkB signaling pathway - cell viability counter screen (AID 1159515; calls by dose curve; also: series mostly up to about 61 µM; % is scaled to controls: 0 for no effect and ±100 for the full control effect; nearly all actives have a fitted effect of over 55% in size)
Summary of the method: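 ME-180 NFkB-bla cells, 2,000/well; overnight attach; compound 5 hr, 37 C/5% CO2; LiveBLAzer substrate 1.5 hr RT; then CellTiter-Glo in same wells, 30 min RT, luminescence read.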

[10] = qHTS assay to identify small molecule agonists of the AP-1 signaling pathway - cell viability counter screen (AID 1159525; calls by dose curve; also: nearly all actives have a fitted effect of over 55% in size)
Summary of the method: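 Same-well cytotoxicity counter screen of the Tox21 10K library in ME-180 cells. The readout is ATP-dependent luminescence after 5 h compound treatment. Data are normalised to DMSO and tetra n-octyl ammonium bromide controls.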

CC(C)c1cccc(C(C)C)c1N
inactive: outcome [1] | outcome [2] | outcome [3] | outcome [4] | outcome [5] | Potency [6] | Potency [7] | Potency [8]

CCCOc1ccccc1-c1nc2n[nH]nc2c(=O)[nH]1
inactive: outcome [1] | outcome [2] | outcome [3] | outcome [9] | outcome [5] | Potency [7] | outcome [10] | Potency [8]

CCn1c(=O)c2c(nc(/C=C/c3ccc(OC)c(OC)c3)n2C)n(CC)c1=O
inactive: outcome [1] | outcome [2] | outcome [3] | outcome [4] | outcome [5] | Potency [6] | Potency [7] | outcome [10] | Potency [8]

CC/C=C\C#N
inactive: outcome [1] | outcome [2] | outcome [3] | outcome [4] | outcome [5] | Potency [6] | Potency [7] | outcome [10] | Potency [8]

CCCCCCCCCCCCCCCCCC(=O)OCCCCCCCCCCCCCC(C)C
inactive: outcome [1] | outcome [2] | outcome [3] | outcome [9] | outcome [5] | Potency [7] | Potency [8]

O=C1C(CCS(=O)c2ccccc2)C(=O)N(c2ccccc2)N1c1ccccc1 (stereo not drawn)
inactive: outcome [3] | outcome [4] | outcome [5] | Potency [6] | Potency [7] | outcome [10] | Potency [8]

COc1cc(O)cc(O)c1
inactive: outcome [1] | outcome [9] | outcome [4] | outcome [5] | Potency [6] | Potency [7] | outcome [10] | Potency [8]

NC(=O)Nc1nc2ccccc2[nH]1
inactive: outcome [1] | outcome [2] | outcome [3] | outcome [4] | outcome [5] | Potency [7] | outcome [10] | Potency [8]

c1ccc(SCCSc2ccccc2)cc1
inactive: outcome [1] | outcome [2] | outcome [3] | outcome [4] | outcome [5] | Potency [6] | Potency [7] | outcome [10] | Potency [8]

CC(C)=CCC/C(C)=C/C(=O)O
inactive: outcome [1] | outcome [2] | outcome [3] | outcome [5] | Potency [6] | Potency [7] | outcome [10] | Potency [8]

C=C(C)C(=O)OCCCCCCCCCCCCCCCCCC
inactive: outcome [1] | outcome [2] | outcome [3] | outcome [4] | outcome [5] | activity change, negative = inhibition [7] 0.457% [at 19 µM] | viability change, negative = cytotoxic [10] 1.55% [at 15.8 µM] | activation [8] 0.371% [at 15.8 µM]

Cc1ccccc1Br
inactive: outcome [1] | outcome [3] | outcome [4] | outcome [5] | Potency [6] | Potency [7] | outcome [10] | Potency [8]

CCOC(=O)Cn1c(=O)sc2cccc(Cl)c21
inactive: outcome [1] | outcome [2] | outcome [3] | outcome [9] | outcome [5] | Potency [7] | outcome [10] | Potency [8]

NC(=O)c1c(Cl)cccc1Cl
inactive: outcome [1] | outcome [2] | outcome [3] | outcome [4] | outcome [5] | Potency [6] | Potency [7] | outcome [10] | Potency [8]

COC[C@H](c1ccc(C(F)(F)F)cc1)N1CCN(C2(C)CCN(C(=O)c3c(C)ncnc3C)CC2)C[C@H]1C
inactive: outcome [1] | outcome [3] | outcome [4] | outcome [5] | Potency [6] | Potency [7] | outcome [10] | Potency [8]

CC(C)c1cccc(O)c1
inactive: outcome [1] | outcome [2] | outcome [3] | outcome [4] | outcome [5] | Potency [6] | Potency [7] | Potency [8]

N[C@@H](CS)C(=O)O
inactive: outcome [1] | outcome [3] | outcome [4] | outcome [5] | Potency [6] | Potency [7] | outcome [10] | Potency [8]

CCN1CCCC(OC(=O)C(c2ccccc2)c2ccccc2)C1 (stereo not drawn)
inactive: outcome [1] | outcome [2] | outcome [9] | outcome [5] | Potency [7] | outcome [10] | Potency [8]

Cc1c(C)n(CCN(C)C)c2ccc(C(=O)OCCN(C)C)cc12
inactive: outcome [1] | outcome [2] | outcome [9] | outcome [4] | outcome [5] | Potency [7] | outcome [10] | Potency [8]

N#CC1(O)CCCCC1
inactive: outcome [1] | outcome [2] | outcome [9] | outcome [5] | Potency [6] | Potency [7] | outcome [10] | Potency [8]

COC(=O)CCCCCCCCC(=O)OC
inactive: outcome [1] | outcome [2] | outcome [9] | outcome [4] | outcome [5] | Potency [6] | Potency [7] | Potency [8]

C=C(C)[C@H]1CC=C(C)CC1
inactive: outcome [1] | outcome [2] | outcome [4] | outcome [5] | Potency [6] | outcome [10] | Potency [8]

COc1cc(C)cc(O)c1
inactive: outcome [1] | outcome [2] | outcome [4] | outcome [5] | Potency [6] | Potency [7] | Potency [8]

O=[N+]([O-])c1ccc(CCO)cc1
inactive: outcome [1] | outcome [2] | outcome [9] | outcome [4] | outcome [5] | Potency [6] | Potency [7] | outcome [10] | Potency [8]

NC(=S)Nc1cccc2ccccc12
inactive: activity change, negative = cytotoxicity [1] 6.68% [at 5.95 µM] | viability change, negative = cytotoxic [2] -0.0846% [at 6.95 µM] | activity, negative = cytotoxic [9] -2.24% [at 6.95 µM] | activity change, negative = cytotoxicity [5] 2.64% [at 6.95 µM] | activity, negative = cytotoxicity [6] 13.1% [at 8.39 µM] | activity change, negative = inhibition [7] 10.3% [at 8.39 µM] | viability change, negative = cytotoxic [10] -1.31% [at 6.97 µM] | activation [8] -4.57% [at 6.97 µM]

OC[C@H]1O[C@@H]2O[C@H]3[C@H](O)[C@@H](O)[C@@H](O[C@H]4[C@H](O)[C@@H](O)[C@@H](O[C@H]5[C@H](O)[C@@H](O)[C@@H](O[C@H]6[C@H](O)[C@@H](O)[C@@H](O[C@H]7[C@H](O)[C@@H](O)[C@@H](O[C@H]8[C@H](O)[C@@H](O)[C@@H](O[C@H]9[C@H](O)[C@@H](O)[C@@H](O[C@H]1[C@H](O)[C@H]2O)O[C@@H]9CO)O[C@@H]8CO)O[C@@H]7CO)O[C@@H]6CO)O[C@@H]5CO)O[C@@H]4CO)O[C@@H]3CO
inactive: outcome [1] | outcome [2] | outcome [9] | outcome [4] | outcome [5] | Potency [6] | Potency [7] | Potency [8]
